# Source: paper PMC13494018
# B1: design_603_0b98da89-d791-4423-9b2d-fd1b7292da18_2259_dldesign_0_cycle1_af2pred (protein)
# chain: GAAALAAGKAALKEAKDTAAKANEAMGGGLQPVFDSAMKTVEAKKGDPAAYLKAATAFKTTFSRILKLAS
# B2: design_603_0b98da89-d791-4423-9b2d-fd1b7292da18_2271_dldesign_0_cycle1_af2pred (protein)
# chain: MTPEEKKAAEAEKIAAAADAAIKAAEKAIASGTKAEIATEAARLESVAMAAKALGTAPDIAERAEAAAEKAWQAAVEKLE
# B3: design_603_0b98da89-d791-4423-9b2d-fd1b7292da18_2319_dldesign_0_cycle1_af2pred (protein)
# chain: AETWLDALDDAAKDHPSFAYAFATSIAKRAEEKIKELTEKAKENASNPELKKKLLEKAEEYKKVLEKAKEVAEKALKEYLA
# B4: design_603_0b98da89-d791-4423-9b2d-fd1b7292da18_2381_dldesign_0_cycle1_af2pred (protein)
# chain: AAAAAEEAATAAAAALGKAVAAQVLAAADDPEKRGALVAEAQAIADKLSPAQRAAMAAAMHEAHEKIAEKKSEKAR
# B5: design_603_0b98da89-d791-4423-9b2d-fd1b7292da18_2382_dldesign_0_cycle1_af2pred (protein)
# chain: ALAAAKEKAKAIEEKLSQAIFDGADKGPEVVFKAAEEAEKEVEEMKKADPKAKEEVKRAKEAVKKAKAVGKSMKEAEENAKKGA
# B6: design_603_0b98da89-d791-4423-9b2d-fd1b7292da18_2465_dldesign_0_cycle1_af2pred (protein)
# chain: ASEKAKAFSEAQRLLVRAGKLAAADPKTAPVAELVQKAIFALGDNLEEGLKLAEEAAELAKKIGDEETAKLVKEAAEKIKEVI
# B7: design_604_3e0b3014-b333-46f1-8adc-d7f0bf8048fa_12_dldesign_0_cycle1_af2pred (protein)
# chain: MNLEEAKNLLEAAKELVEEAKELLKEGKYKQALAFAKTAYEIAEKVAKEVPELAKEAEKIKKEAKEVIEEAKKAL
# B8: design_604_3e0b3014-b333-46f1-8adc-d7f0bf8048fa_75_dldesign_0_cycle1_af2pred (protein)
# chain: SAEAEEAEKKALLEFSEAAAELRGLATLGKNKGNAKELAEKGFKAIEEGKKALEAATKTEEKKEIATRYAKELKELKEKLEKALS
# B9: design_604_3e0b3014-b333-46f1-8adc-d7f0bf8048fa_145_dldesign_0_cycle1_af2pred (protein)
# chain: IKQLEQLLEMAEEEAKKDPVTGIALARATINRADRLAASGTPEEAKKANEIKEKAEKVKKEAEAKLAAAEAAAKA
# B10: design_604_3e0b3014-b333-46f1-8adc-d7f0bf8048fa_148_dldesign_0_cycle1_af2pred (protein)
# chain: MKEASEEMAKAYEALAELRLLAKKIPEFKEDAEKAEKKLKEAVKADPETALKLAKETKEEVEKAIEKAKKKL
# B11: design_604_3e0b3014-b333-46f1-8adc-d7f0bf8048fa_171_dldesign_0_cycle1_af2pred (protein)
# chain: QEALKKELEKAAAKVKELAEYIEKNAEKLTAEEAEKIAEELRKLAKKLREIGEKLDAETRKEAQKAVDLAYEAAALAKSIAARKK
# B12: design_604_3e0b3014-b333-46f1-8adc-d7f0bf8048fa_188_dldesign_0_cycle1_af2pred (protein)
# chain: GALEEIKKLGKKAKEAAKNGDSSEAIREFAKLAKAAGKALTPEFAKKASEKLYEVVDTLAKDEEEGKKLLEKKVEEIVKEAKKYLE
# B13: design_604_3e0b3014-b333-46f1-8adc-d7f0bf8048fa_253_dldesign_0_cycle1_af2pred (protein)
# chain: SETTEKLKKELEAAKKEGKEALAKAEAAGDAEAAKKAGSDAAGKLYEIAAEADSAGDKETAKEARKAAKEIREAAKKAIAAAKAKAAA
# B14: design_604_3e0b3014-b333-46f1-8adc-d7f0bf8048fa_423_dldesign_0_cycle1_af2pred (protein)
# chain: AKEKALKEALKEFDKAQEYGFDYVAEAKKNPEVYEEAYEERKKAIKEAKELYKEATTEEKAKELLELAKKEAEKFKEKAKEL
# B15: design_604_3e0b3014-b333-46f1-8adc-d7f0bf8048fa_498_dldesign_0_cycle1_af2pred (protein)
# chain: MLEFLEKVEEKADKKIEEALAKEDPVKALEEEKKKMEAELKAKSEAAKGDPGLHKLYLTAARLAKNQFDVEIKKAKEELE
# B16: design_604_3e0b3014-b333-46f1-8adc-d7f0bf8048fa_503_dldesign_0_cycle1_af2pred (protein)
# chain: SAALVDARVAAADALYDAAIAAGYESLAGKIATAFIRGAATGVEAALERASAVAPEELKPVVAAEAAKVAAVA
# B17: design_604_3e0b3014-b333-46f1-8adc-d7f0bf8048fa_596_dldesign_0_cycle1_af2pred (protein)
# chain: DAKKEIQELTDEAIKKIEEYAKKAKDPKNYEKAIKEAVDTVHEAQQKLAEIGKKYGPEAEKYAKEQRKKVIDAGKKYIEEAKKAQA
# B18: design_604_3e0b3014-b333-46f1-8adc-d7f0bf8048fa_672_dldesign_0_cycle1_af2pred (protein)
# chain: ALEKATEAAKKAGEAVAKALGEEGKPVAEEAIEKIADPSTWKDGFSLFLRYAYYAGEEVYKKVDELLDEVLELLS
# B19: design_604_3e0b3014-b333-46f1-8adc-d7f0bf8048fa_694_dldesign_0_cycle1_af2pred (protein)
# chain: SVEEKLKEAEKVFKEVEERAKKVEAKDPEEGKKLREELAKARELAESDPSKAPEAAQQARIALTEAEWEVRKKEK
# B20: design_604_3e0b3014-b333-46f1-8adc-d7f0bf8048fa_739_dldesign_0_cycle1_af2pred (protein)
# chain: KEEILKEAKKLKEEAVKKAKEGNAEEGRKARKEFLEEMKKMAEKGDKKEISKITHEALEKIAEAIQEAKEKARKEEEEKK
# B21: design_604_3e0b3014-b333-46f1-8adc-d7f0bf8048fa_762_dldesign_0_cycle1_af2pred (protein)
# chain: SKKVYELYAEAKLEQIKRAKELAPKGDPKLAAERAEKLAKEAKEAAKKAGEEGEKIAKEAEKEAEALKKEV
# B22: design_604_3e0b3014-b333-46f1-8adc-d7f0bf8048fa_818_dldesign_0_cycle1_af2pred (protein)
# chain: EEVEKKSEEVKKLLEEGAKTTTIDAQLAASEAVELAEELMKKDPEKGLKVAEVVLKEAEKLLKANPGVGELTIKRAEKVIKRAKE
# B23: design_604_3e0b3014-b333-46f1-8adc-d7f0bf8048fa_841_dldesign_0_cycle1_af2pred (protein)
# chain: AELEKAIKEANALRDKALDNVGNPEEAQKYIDELKEKAKKAAELGGPEVAKEAEKMIKALEDTLEKAKKILE
# B24: design_604_3e0b3014-b333-46f1-8adc-d7f0bf8048fa_844_dldesign_0_cycle1_af2pred (protein)
# chain: EEEKLKEAEKHLEKMIEILKEAAKKGYAKEEVELVKGDEETRKKGVYNAMGNVITGEGKEGVETARKISRYAKKSEELRKA
# B25: design_604_3e0b3014-b333-46f1-8adc-d7f0bf8048fa_936_dldesign_0_cycle1_af2pred (protein)
# chain: MEEAKEKAKEQIKKLKEAAEKAVKVYKEIGKEEEAKKIKEEAKKAEKEAEKLLEKDPYEGAQLAQEALAEAKAELSRAEKELKK
# B26: design_604_3e0b3014-b333-46f1-8adc-d7f0bf8048fa_941_dldesign_0_cycle1_af2pred (protein)
# chain: SLLDEAVALLAAANPALAPEFEKLARELQGYLDLAKDYPEIAPVMLKRATRVGEELVAVAAEAGPEVAEVATAAVEEVLAAIK
# B27: design_604_3e0b3014-b333-46f1-8adc-d7f0bf8048fa_950_dldesign_0_cycle1_af2pred (protein)
# chain: AEEALKKAEEYAAKGDEYAAKGEAYEKSGDKLEEAAKYYAKAASYYLLAANAYLAAGNEEKAKEAEAKAEEAAEKATEAYQKASA
# B28: design_604_3e0b3014-b333-46f1-8adc-d7f0bf8048fa_962_dldesign_0_cycle1_af2pred (protein)
# chain: HHKKEKAKKVAELLEKARELAEKEGPEAAKPLIVEARSLAFEVDSELGRKIAKAGLLILKDLEKGLKILKEVQEEFKKIA
# B29: design_604_3e0b3014-b333-46f1-8adc-d7f0bf8048fa_1004_dldesign_0_cycle1_af2pred (protein)
# chain: AAAEAARKAEVAKKSKELAKQIAENASDEEKRKALLAEMRALAEAGTPEEAAIVVEEVHKGYEEAAEKLVEERR
# B30: design_604_3e0b3014-b333-46f1-8adc-d7f0bf8048fa_1013_dldesign_0_cycle1_af2pred (protein)
# chain: SLEEILKEVKAENERLTARIEAAYERGLAAIAAGDLKAASAAAGEIAEARAEAALINTRYGNVAKEVEDKARELLREVRAAGKA
# B31: design_604_3e0b3014-b333-46f1-8adc-d7f0bf8048fa_1067_dldesign_0_cycle1_af2pred (protein)
# chain: SEIEKGEALLKEDPEWAKAASDALGKIAEDPEEGEKYAKEVIEKVLKEDPEKGPLMAKAIEERSEKLKKRVEEALERAK
# B32: design_604_3e0b3014-b333-46f1-8adc-d7f0bf8048fa_1074_dldesign_0_cycle1_af2pred (protein)
# chain: DPAEERVEKARKEMEKAVEKYAEKGKKENLNLAYAEAIREISRIAKELVKEIGEEVRERALKIKEEQLKKLEKLEKEA
# B33: design_604_3e0b3014-b333-46f1-8adc-d7f0bf8048fa_1084_dldesign_0_cycle1_af2pred (protein)
# chain: SPAAAAAAVQYAAFDAIAAATDAATVKAIADAAVAALAAAAAADPAHAEQYAKAAAAIKSFADAAIKALK
# B34: design_604_3e0b3014-b333-46f1-8adc-d7f0bf8048fa_1117_dldesign_0_cycle1_af2pred (protein)
# chain: MEGIETSDLLSKAIKTGKEAYKELKEVGTEEEAEKFKEEMVKKLFEAADADIEESKKLLKELLKEAEEKLEEAKKRKA
# B35: design_604_3e0b3014-b333-46f1-8adc-d7f0bf8048fa_1128_dldesign_0_cycle1_af2pred (protein)
# chain: MAEKEAQLKKIEEEKKKVSEKFFEAFELASSKELASEISKKSKEANELFKKGREDPSIADKTMEEAKKIAEEALEKAKKEKEA
# B36: design_604_3e0b3014-b333-46f1-8adc-d7f0bf8048fa_1186_dldesign_0_cycle1_af2pred (protein)
# chain: SMSKELAEKIRKAIREIREAAERAIAEARRLVEEGRVEEGLAVLEEAEKEFRELAKKWEGYAASGVAENGAAALRAVREEIE
# B37: design_604_3e0b3014-b333-46f1-8adc-d7f0bf8048fa_1191_dldesign_0_cycle1_af2pred (protein)
# chain: EEKKKEIEELKKKVSKAQLELTDLAAKQDISKKDLEEKVQEAIRKAAKLGKIADEAVAKGEEYYPEAKKALEEALKVLEEAKKAVEEA
# B38: design_604_3e0b3014-b333-46f1-8adc-d7f0bf8048fa_1215_dldesign_0_cycle1_af2pred (protein)
# chain: SRVEELGKRLANKGKKYSLDDAADFGAEMAIMAGLTEEEAEAAFKYAAEIDPSFAEAMKKGLALYKELTA
# Target: VTCN1, Q7Z7D3
# Sequence (Q7Z7D3 whole entry): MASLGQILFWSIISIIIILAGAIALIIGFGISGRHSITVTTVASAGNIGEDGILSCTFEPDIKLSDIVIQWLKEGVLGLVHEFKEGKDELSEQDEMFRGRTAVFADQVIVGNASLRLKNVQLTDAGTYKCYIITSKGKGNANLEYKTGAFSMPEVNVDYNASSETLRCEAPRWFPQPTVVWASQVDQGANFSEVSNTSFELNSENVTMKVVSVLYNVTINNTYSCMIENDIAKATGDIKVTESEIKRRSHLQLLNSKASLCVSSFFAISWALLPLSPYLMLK
row,Binder,binding in a display sort
1,B1,not found (inactive)
2,B2,not found (inactive)
3,B3,not found (inactive)
4,B4,not found (inactive)
5,B5,not found (inactive)
6,B6,not found (inactive)
7,B7,not found (inactive)
8,B8,not found (inactive)
9,B9,not found (inactive)
10,B10,not found (inactive)
11,B11,not found (inactive)
12,B12,not found (inactive)
13,B13,not found (inactive)
14,B14,not found (inactive)
15,B15,not found (inactive)
16,B16,not found (inactive)
17,B17,not found (inactive)
18,B18,not found (inactive)
19,B19,not found (inactive)

row,Binder,binding in a display sort
1,B20,not found (inactive)
2,B21,not found (inactive)
3,B22,not found (inactive)
4,B23,not found (inactive)
5,B24,not found (inactive)
6,B25,not found (inactive)
7,B26,not found (inactive)
8,B27,not found (inactive)
9,B28,not found (inactive)
10,B29,not found (inactive)
11,B30,not found (inactive)
12,B31,not found (inactive)
13,B32,not found (inactive)
14,B33,not found (inactive)
15,B34,not found (inactive)
16,B35,not found (inactive)
17,B36,not found (inactive)
18,B37,not found (inactive)
19,B38,not found (inactive)
